RMI-FANCM inh = blocks RMI1/RMI2 complex binding to FANCM MM2 peptide; AID 1159607; Fluorescence polarization, RMI core complex with F-MM2 peptide; hits give low values; FP signal (polarization) at 33 µM; hit rate 0.58% among 70,000; in the data active means FP signal below about 40
Active calls of the source: *; ! = not confirmed by another sample. The sample as a whole holds a higher share of hits than the screen did.

SMILES	RMI-FANCM inh
COc1ccc(-n2nnc(C(=O)Nc3ccc(Cl)cc3Cl)c2C)cc1	66
COc1cc(OC)cc(C(=O)NCC(c2ccsc2)N2CCCC2)c1 (stereo not given)	9*
CC12CCC(C(=O)N3CCC(C(=O)O)CC3)(CC1=O)C2(C)C (stereo not given)	58
O=[N+]([O-])c1ccccc1S(=O)(=O)NCCc1csc(-c2ccc(Cl)cc2)n1	57
COC(=O)c1ccc2c(c1)C(=O)/C(=C/c1ccccc1F)O2	14*
CCOC(=O)N1CCc2c(sc(NC(=O)CS(=O)(=O)c3ccc(C)cc3)c2C(N)=O)C1	63
COc1ccc(Nc2nc3ccccc3nc2NS(=O)(=O)c2ccc(NC(C)=O)cc2)cc1	7*!
COCCn1c(=NC(=O)C2CC2)sc2cc(Cl)ccc21	73
NC(=O)c1ccccc1NC(=O)NC1CC(=O)N(c2ccc(Cl)cc2)C1 (stereo not given)	57
C[C@]12CCC(=O)C=C1CCC1C2C(=O)C[C@@]2(C)C1CC[C@]2(O)C(=O)CO (stereo not given in full)	-7*
CN1C(=O)Cc2cc(NS(=O)(=O)c3ccccc3Cl)ccc21	57
N#CCCSc1ccccc1NC(=O)/C=C/C(=O)O	64
O=C(CS(=O)(=O)c1ccc2c(c1)S(=O)(=O)N=CN2)N1CCCCCC1	60
COc1ccc(-c2noc(CSc3nc4ccsc4c(=O)n3C)n2)cc1	73
NC(=O)c1ccc[n+](CC(=O)c2ccc(Cl)c(Cl)c2)c1	62
O=C(Nc1nc(-c2cc(Cl)sc2Cl)cs1)c1cccs1	61
Oc1c(Cl)cc(Cl)cc1C=Nc1cccc2cccnc12	27*
COc1ccc(NC(=O)CC2SC(=N)NC2=O)c([N+](=O)[O-])c1 (stereo not given)	64
NC(=O)Cc1csc(NC(=O)c2csc(Nc3ccccc3)n2)n1	61
CCOC(=O)N1CCN(C(c2ccccn2)c2c(-c3ccccc3)n(O)c3ccccc23)CC1 (stereo not given)	26*
O=C(Nc1cccc(-c2nc3ccccc3[nH]2)c1)c1ccc(Cl)cc1	97
CCOC(=O)c1csc(NC(=O)c2cc(C)on2)n1	56
Cc1nn(CC(=O)NOC(=O)c2ccccc2F)c(C)c1[N+](=O)[O-]	53
O=C(C1CCCN1S(=O)(=O)c1cccs1)N(CCn1cccn1)c1nc2ccccc2s1 (stereo not given)	64
CCOc1ccccc1CN1C(=O)C(NC(C)=O)c2cc(C)cc(C)c21 (stereo not given)	63
SMILES	RMI-FANCM inh
COc1cc(O)c2c(=O)c(-c3ccc(O)cc3)coc2c1	51
CCOC(=O)COc1ccccc1/C=C1\Oc2cc(OC)ccc2C1=O	60
O=C1CCC(=O)N1c1ccc(S(=O)(=O)Nc2ccccc2F)cc1	62
COc1cc(N=Cc2ccccc2OC(=O)c2cc(OC)c(OC)c(OC)c2)c(OC)cc1Cl	28*
CCOC(=O)c1sc(NC(=O)c2ccccc2Cl)nc1-c1ccccc1	67
C#CCn1c(=NC(=O)c2ccnn2C)sc2cc(F)cc(F)c21	94
CSc1nnc(-c2ccccc2NC(=O)/C=C/c2cccs2)o1	74
N#Cc1c(SCC(=O)c2ccc(O)c(O)c2)nc2c(c1-c1ccc(OCc3ccccc3)cc1)CCCC2	24*
C/C(=N/NC(N)=S)c1ccccn1	65
COc1cc(C)c(C)cc1S(=O)(=O)NCC(=O)N1CCOC(c2ccccc2)C1 (stereo not given)	71
Cc1nc2ccc(NC(=O)C(C)Oc3ccc4c(c3)OCO4)cc2c(=O)n1-c1ccccc1 (stereo not given)	64
CCN(C(=O)c1ccc(Cl)c([N+](=O)[O-])c1)C1CCS(=O)(=O)C1 (stereo not given)	56
O=C1CCc2cc(NC(=O)c3cc(Cl)ccc3Cl)ccc2N1	69
CC(/C=C1\SC(=S)N(NC(=O)c2cccc([N+](=O)[O-])c2)C1=O)=C\c1ccccc1	57
O=S(=O)(Nc1cc(Br)c(O)c2ccccc12)c1ccc2ccccc2c1	29*
CCNC(=O)c1c(NC(=O)c2snnc2CC)sc2c1CCCC2	52
O=C(NCCc1c[nH]c2ccccc12)C(=O)NCC(c1cccs1)N1CCc2ccccc21 (stereo not given)	56
CC1=CC(C)=NC2=C(c3ccccc3)SC(=C3C(=O)c4ccccc4C3=O)N12	55
O=c1c2cnn(CCO)c2ncn1Cc1cccc([N+](=O)[O-])c1	55
O=S(=O)(Cc1ccc(Cl)cc1)c1nc2ccccc2nc1N1CCN(c2ccccc2F)CC1	78
CC(=O)Nc1ccc(OCCCNC(=O)c2c(-c3ccccc3)noc2C)cc1	63
C/C=C/C(=O)Nc1cc(C)nn1-c1nc2c(c(=O)[nH]1)CCC2	70
CCCN1C(=O)C(C)(C)COc2ccc(NS(=O)(=O)c3cccs3)cc21	57
COc1cc(OC)cc(C(=O)NCCOc2ccc3nnc(-c4ccccc4OC)n3n2)c1	73
Cc1c2c(n3c(nc4ccccc43)c1C#N)N(C(C)c1ccccc1)CC2 (stereo not given)	79

Compound activity: PubChem, Small Molecule Screening Facility, UW Madison
